In PubChem BioAssay (NCATS) one finds Potency data, which are given here for seven compounds.

Structures are written as SMILES. Results filed as inconclusive are left out. Calls of active or inactive are those of the source. Calls come from the whole dose curve; as a rule, active = well fitted inhibition curve with a large enough effect; inconclusive = small, poorly fitted or top-dose-only effect; inactive = no such curve, though single readings can be large or run the other way.
Potency is the fitted concentration of half-maximal effect.

The assay deals with Aldehyde dehydrogenase 1A1 (Homo sapiens) (UniProt P00352). As to the kind of experiment: qHTS for Inhibitors of the Aldehyde Dehydrogenase Family (ALDH1A1) Confirmatory screens (AID 2061316). Note: nearly all actives have a fitted effect of over 65% in size. The conditions noted are these: ALDH inhibition qHTS; series mostly up to 47.3 µM. (In qHTS, concentration-response curves come from the screen itself.)
Regarding `O=c1c2ccccc2nc2sc(NS(=O)(=O)c3ccc4c(c3)CCC4)nn12`, the Potency is 8.96 µM (active).

In the case of `COc1cccc(CNc2ccc(S(=O)(=O)Nc3cccs3)cc2)c1O`, the Potency is 0.634 µM (active).

Turning to `Cc1ccc([S+](=O)([O-])Nc2nn3c(=O)c4ccccc4nc3s2)cc1C`, the Potency was 12.7 µM (active).

With `O=C1c2ccccc2NC(c2ccc(-c3cccc(Cl)c3)o2)N1O` (configuration not stated), the Potency was 22.5 µM (active).

Consider `FC(F)(F)c1ccccc1-c1nc(NCc2ccc(-c3ccc(Cl)c(Cl)c3)cc2)c2ccccc2n1`, for which the Potency is 20.1 µM (active).

For `O=S1(=O)N=C(Oc2ccc(Br)cc2)c2ccccc21`, the Potency is 12.7 µM (active).

In the case of `CN(CC(=O)Nc1ccc(N2CCOCC2)cc1)Cc1cccc2ccccc12`, the Potency was 11.3 µM (active).
